# Assay outcomes from PubChem BioAssay.
# KLF5 inh: KLF5 expression inhibitors, primary screen, DLD-1 cells, luminescence | DLD-1 KLF5 promoter-luciferase reporter | inhibition, % at 5 µM | actives 0.23% (n = 290,000) | AID 1700, 2009;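 active = inhibition above a per-plate limit of that plate's mean compound inhibition plus 3 SD, cut at about 60% in these data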;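 note: higher means less KLF5 promoter-driven luciferase light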
# Gli-Sufu block: Gli-Sufu pathway antagonists, primary screen, luciferase luminescence, Sufu-KO-LIGHT cells, uHTS | inhibition, % at 5 µM | actives 0.74% (n = 340,000) | Sufu-KO-LIGHT fibroblasts, Gli luciferase reporter luminescence;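 active = inhibition above about 55%, limit read from the data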
# 697 NFkB inh: inhibitors of PMA/ionomycin-induced NF-kB reporter, 697 cells, primary screen, B-cell NF-kB inhibitor project, cell-based, luminescence, uHTS. 697 B-cell NF-kB luciferase reporter, 16 h. inhibition, % at 4 µM. actives 0.33% (n = 330,000). AID 435022, 2010; in the data active = inhibition above about 35%
# Jurkat NFkB inh: inhibitors of induced NF-kB luciferase reporter, primary screen, TCR NF-kB activation inhibitor project, cell-based, luminescence, uHTS | Jurkat, PMA/ionomycin-induced NF-kB luciferase reporter | inhibition, % at 4 µM | actives 0.53% (n = 330,000) | AID 435003, 2010; in the data active = inhibition above about 50%
# aSyn 5UTR inh: MLPCN primary screen, SNCA 5' untranslated region | inhibition, % (tested at 7.5 µM) | actives 0.82% (n = 300,000) | alpha-synuclein 5'UTR reporter, inhibitor activity; in the data active = inhibition above about 60%; inconclusive = no clear call, values can overlap the other calls;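 note: H4 neuroglioblastoma cells stably carrying SNCA 5'UTR luciferase fusion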
# Mdm2 MdmX PPI: inhibitors of human Mdm2-MdmX association, primary screen, cell-based, luminescence, split luciferase, SaOS-2, uHTS; Protein Mdm4 (Homo sapiens) + E3 ubiquitin-protein ligase Mdm2 (Homo sapiens), …; SaOS-2 split-luciferase Mdm2/MdmX complementation; inhibition, % at 8 µM; actives 3% (n = 330,000); AID 485346, 2010;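 active = inhibition of at least 50% at 8 µM in the primary screen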
# Target sequence (O15151 whole entry, looked up): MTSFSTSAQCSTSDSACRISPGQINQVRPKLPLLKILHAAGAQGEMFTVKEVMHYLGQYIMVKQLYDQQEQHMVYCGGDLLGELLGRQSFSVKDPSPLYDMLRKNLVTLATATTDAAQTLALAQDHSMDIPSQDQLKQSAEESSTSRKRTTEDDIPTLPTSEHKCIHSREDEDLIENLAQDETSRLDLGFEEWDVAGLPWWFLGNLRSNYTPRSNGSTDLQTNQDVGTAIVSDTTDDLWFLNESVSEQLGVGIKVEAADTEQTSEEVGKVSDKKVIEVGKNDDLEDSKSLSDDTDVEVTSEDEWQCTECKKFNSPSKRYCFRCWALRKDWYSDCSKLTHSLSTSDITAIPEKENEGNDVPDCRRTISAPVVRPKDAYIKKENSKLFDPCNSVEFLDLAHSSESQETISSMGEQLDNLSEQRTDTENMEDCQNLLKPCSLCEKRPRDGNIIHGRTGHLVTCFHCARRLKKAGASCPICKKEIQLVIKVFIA
# Target sequence (Q00987 whole entry, looked up): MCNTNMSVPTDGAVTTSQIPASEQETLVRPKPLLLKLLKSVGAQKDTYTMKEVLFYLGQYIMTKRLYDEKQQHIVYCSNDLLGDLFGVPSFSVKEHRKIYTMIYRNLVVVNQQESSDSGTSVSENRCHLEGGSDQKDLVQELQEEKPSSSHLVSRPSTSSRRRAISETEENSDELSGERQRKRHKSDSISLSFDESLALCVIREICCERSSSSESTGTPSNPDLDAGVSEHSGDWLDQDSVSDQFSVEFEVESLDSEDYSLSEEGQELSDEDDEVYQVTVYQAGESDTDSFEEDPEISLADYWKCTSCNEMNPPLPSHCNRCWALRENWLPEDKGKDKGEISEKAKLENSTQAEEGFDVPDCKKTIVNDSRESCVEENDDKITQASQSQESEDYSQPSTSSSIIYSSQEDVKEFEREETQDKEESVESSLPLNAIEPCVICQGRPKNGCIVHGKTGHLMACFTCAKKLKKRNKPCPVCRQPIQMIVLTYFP
# Jurkat NFkB conf: PMA/ionomycin-induced NF-kB reporter inhibitors, Jurkat retest, confirmation, T-cell NF-kB inhibitor project, cell-based, luminescence, single concentration. shares compounds with Jurkat NFkB inh. Jurkat NF-kB luciferase, 16 h. inhibition, % at 4 µM. actives 27% (n = 2,700);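 active = inhibition reaching about 45% at 4 µM in either replicate, limit read from the data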
# 697 NFkB conf: PMA/ionomycin-induced NF-kB reporter inhibitors, 697 retest, confirmation, B-cell NF-kB inhibitor project, cell-based, luminescence, single concentration; shares compounds with 697 NFkB inh; 697 B-cell NF-kB luciferase, 16 h; actives 35% (n = 2,000); inhibition, % at 4 µM; in the data active = inhibition mostly above about 28%, no sharp cut-off; inactive = mostly below about 22%
# Mdm2-MdmX conf: Mdm2-MdmX complex disruptors, retested hits, confirmation, luminescence, single concentration; shares compounds with Mdm2 MdmX PPI; Mdm2-MdmX binding, luminescent assay; inhibition, % at 8 µM; actives 55% (n = 10,000); AID 489028, 2010; in the data active = inhibition above about 40%
# FLuc counter: full-length luciferase signal inhibition, confirmation, counter-screen for Mdm2/MdmX interaction inhibitor project, cell-based, single concentration, SaOS-2 | actives 77% (n = 6,200) | SaOS-2 full-length luciferase counterscreen, luminescence | inhibition, % at 8 µM | shares compounds with Mdm2 MdmX PPI;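 active = mean inhibition at 8 µM reaching about 37%, which flags the compound as non-specific, limit read from the data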;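 note: p53-null SaOS-2 cells with luciferase driven by a doxycycline-inducible promoter; compound on cells about two nights before reading with doxycycline added after day one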
# A number is an active result; 0 = inactive; ? = inconclusive; - = no result given; ! = not confirmed by another sample. The list is not random: actives were taken first. Their share in the collection is about 4.1%.
SMILES,KLF5 inh,Gli-Sufu block,697 NFkB inh,Jurkat NFkB inh,aSyn 5UTR inh,Mdm2 MdmX PPI,Jurkat NFkB conf,Mdm2-MdmX conf,FLuc counter,others
Cc1c(C(=O)OC2CCCC2)[nH]c2c1C(=O)CC(c1ccco1)C2 (stereo not given),0,0,0,66.7,0,68.0,56.6,47.8,78.4,
COc1ccc(C(=O)N=c2nc3ccccn3s2)cc1,0,0,0,0,0,0,-,-,-,697 NFkB conf=0
COc1ccccc1C(=O)Nc1nc2ccccc2s1,0,67.4,0,61.7,109.3,93.2,71.1,90.0,0,
O=[N+]([O-])c1ccc(N=Nc2ncc[nH]2)cc1,0,0,0,81.7,0,100.3,0,59.2,53.5,
Cc1c(N)cc2c(c1N)C(C)(C)CC2(C)C,-,0,-,-,-,-,-,-,-,
CCOC(=O)c1c(-c2ccc(-c3ccccc3)cc2)csc1NC(=O)CNCCN(C)C,0,0,0,51.6,100.6,82.8,0,53.3,60.8,
C=C(C)COc1ccc(-c2[nH]ncc2-c2ccc(OC)c(OC)c2)c(O)c1,0,0,0,63.7,0,65.6,62.4,59.8,55.9,
Cc1ccc(N=C/C(C(=O)C(F)(F)F)=C(\O)c2ccco2)cc1Cl,0,0,0,0,0,0,0,-,-,
CC1CCN(S(=O)(=O)c2ccc3c(c2)C(=NO)c2cc(S(=O)(=O)N4CCC(C)CC4)ccc2-3)CC1,0,0,96.7,96.1,-,100.3,0,100.2,0,697 NFkB conf=92.7
Cc1ccc(OCCCC(=O)NC2CCCCC2)cc1,0,0,0,0,0,0,-,-,-,
CN(C(=O)OC(C)(C)C)c1ccc(-c2nc3ccccc3s2)cc1,-,89.6,66.4,68.8,104.2,87.6,90.3,90.5,0,697 NFkB conf=48.2
CCN(CC)c1ccc2nc3ccc(N)cc3[n+](-c3ccccc3)c2c1,-,92.5,0,82.8,-,91.7,68.4,92.8,0,
S=C(Nc1ccc(Cl)cc1)c1nc2ccccc2s1,0,0,0,0,0,0,-,-,-,
COc1cc(SC)ccc1C(=O)Nc1ccc2ncccc2c1,0,0,0,0,0,0,0,-,-,697 NFkB conf=0
CSc1ccccc1OCc1cc(C(=O)N(C)Cc2ccncn2)no1,0,0,0,0,0,0,-,-,-,
Cc1c(C(=O)OCC(C)C)[nH]c2c1C(=O)CC(c1ccco1)C2 (stereo not given),0,0,0,64.8,69.9,75.1,0,54.3,76.6,
N=c1cc(C2(O)CCCCC2)n2c(nc3ccccc32)s1,0,0,0,0,0,0,0,-,-,697 NFkB conf=0
CCc1nc(SCC(=O)Nc2cc(C)on2)c2c(C)c(C)sc2n1,0,0,0,0,0,0,-,-,-,
CCOc1ccc(/C=C2\SC(=S)N(CCC(=O)O)C2=O)cc1,0,0,77,52,115,0,61,-,-,697 NFkB conf=66
Cc1ccc(NC(=O)C2=C(c3ccccc3)S(=O)(=O)CCS2(=O)=O)cc1,0,0,0,62.6,0,95.2,0,94.8,52.4,
Cc1cc(C(=O)Cn2nc(C(=O)O)c3ccccc3c2=O)c(C)n1-c1ccc(F)cc1,0,0,0,0,0,0,-,-,-,
CC1=C(/C=C/C(C)=C/C=C/C(C)=C/C(=O)Nc2ccc(O)cc2)C(C)(C)CCC1,-,69.9!,0,63.0,-,87.1,0,0,-,
CCOC(=O)c1c2c(n(C)c1C)C(=O)C(=O)c1ccc(Br)cc1-2,0,0,0,52.0,110.5,95.0,0,98.0,48.4,
COc1ccc2[nH]c3c(N4CC(C)OC(C)C4)ncnc3c2c1 (stereo not given),0,0,0,0,0,0,-,-,-,
Nc1nc(CCl)nc(N(c2ccccc2)c2ccccc2)n1,0,0,0,76.0,0,93.9,0,94.7,38.2,
SMILES,KLF5 inh,Gli-Sufu block,697 NFkB inh,Jurkat NFkB inh,aSyn 5UTR inh,Mdm2 MdmX PPI,Jurkat NFkB conf,Mdm2-MdmX conf,FLuc counter,others
Nc1c(C(=O)Nc2cccc(F)c2)nnn1-c1ccc2c(c1)OCCO2,0,0,0,0,0,0,0,-,-,697 NFkB conf=0
CN1CCN(c2ccc(-c3cccc(NC(=O)COc4ccc(Cl)cc4Cl)c3)nn2)CC1,-,0,0,0,0,0,0,-,-,
Cc1cc(C)cc(NC(=O)c2sc3nc(C)cc(C)c3c2N)c1,0,0,0,0,0,0,-,-,-,
N#C/C(=N\Nc1ccc(F)cc1)C(=N)N1CCCCCC1,0,0,0,0,0,0,0,-,-,
CN1/C(=C\C(=O)C[n+]2ccc3ccccc3c2)C(C)(C)c2ccccc21,0,0,49,83,0,0,79,-,-,697 NFkB conf=0
CCOC(=O)c1sc(NC(=O)c2ccccc2)cc1C,0,0,0,0,0,0,0,-,-,
CSc1nc(C)cc(OCC(=O)N/N=C/c2ccccc2O)n1,0,0,0,52.2,0,57.9,0,64.3,39.3,
CCCCCCCCCCOC(=O)Cn1c(COc2ccccc2OC)[n+](C)c2ccccc21,0,84.8,38.7,56.8,80.6,99.8,60.2,89.4,0,697 NFkB conf=52.8
COc1cc(OC)cc(C(=O)N2CCN(C(=O)c3cccc(F)c3)CC2)c1,0,0,0,0,0,0,-,-,-,
CCc1ccc(-c2nc(-c3ccncc3)no2)cc1,0,0,0,0,-,0,-,-,-,697 NFkB conf=0
CN(C)S(=O)(=O)c1ccc2nc(NC(=O)c3cccnc3)sc2c1,0,0,0,0,0,0,-,-,-,
O=C(C[n+]1ccc(/C=C/c2ccccc2)cc1)c1ccc2c(c1)OCCO2,0,0,0,54.4,0,75.0,0,0,-,
CC(=O)Nc1cccc(N)c1,-,0,0,0,-,0,-,-,-,
CCN(CC)c1ccc2nc3ccccc3[n+](CC)c2c1,0,0,0,55.9,0,53.5,56.5,0,-,
O=C(Nc1nc2ccc(C(=O)N3CCCCC3)cc2s1)C1CCCCC1,0,0,0,60.2,0,51.0,0,57.4,79.2,
Cn1c(=N)n(CC(=O)O)c2ccccc21,0,0,0,0,0,0,-,-,-,
